High-throughput results as filed in PubChem BioAssay.
HT1080NT lethal – kills 2HG-producing HT-1080-NT fibrosarcoma cells | HT-1080-NT fibrosarcoma viability, CellTiter-Glo ATP luminescence, 48 h | Potency, µM (highest dose often 46.1 µM), for the others: top-dose activity, negative = less viability, actives largely listed as cytotoxic | 360,000 compounds, 1.6% hits;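 note: NT is the 2HG producing partner of a matched IDH1 knockdown line; 0% = DMSO-treated cells and -100% = media-only wells without cells; nearly all actives have a fitted effect of over 55% in size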
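Toxicity toward the 2HG-producing NT line was scored as %Activity, normalised to DMSO and no-cell wells, from CellTiter-Glo luminescence after 48 hours' treatment.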
SW480 rerep – DNA re-replication induction in SW480 cells; SW480 DNA re-replication, Hoechst DNA content imaging, 48 h; Potency, µM (series often up to 46.1 µM), for inactives: at the top dose re-replication activation, hits mostly activators; 340,000 compounds, 1.8% hits; AID 624297; note: % of control where 0% means no effect; nearly all actives have a fitted effect of over 55% in size
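Quantitative HTS format with DMSO vehicle controls; 48 hr drug incubation at 37 C, then 40 min Hoechst staining and scanning imager measurement at 405 nm excitation.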
MCF10A rereplic – induces DNA re-replication in MCF 10a normal breast cells | MCF 10A DNA re-replication, Hoechst nuclear intensity, 48 h | Potency, µM (highest dose often 46.1 µM), for the others: top-dose activity, positive = re-replication, most hits filed as activators | 350,000 compounds, 2.9% hits | AID 624296; note: % of control where 0% means no effect; nearly all actives have a fitted effect of over 50% in size
KB-V1 cytotox – kills drug-selected multidrug resistant KB-V1 cells | KB-V1 MDR cells viability, CellTiter-Glo, 72 h | Potency, µM (titrated, usually from 46.1 µM), hits mostly cytotoxic | 400,000 compounds, 3.4% hits | AID 1347076; note: % is set by controls: 0 for no effect and ±100 for the full control effect; nearly all actives have a fitted effect of over 60% in size
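Drug-selected KB-V1 cells, grown in DMEM lacking phenol red with 10% FBS, receive compound titrations; after three days at 37 degrees C, surviving cell ATP is quantified by CellTiter-Glo luminescence and responses normalized and curve-fitted.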
HT1080 IDH1KD tx – HT-1080 IDH1 knockdown cell toxicity (counter line). HT-1080 IDH1 knockdown viability, ATP luminescence, 48 h. Potency, µM (titrated, usually from 46.1 µM), inactives show top-dose activity, negative = toxicity, usual class: cytotoxic. 360,000 compounds, 2% hits. AID 686971;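 note: 0% = DMSO wells and -100% = cell-free medium wells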
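In this qHTS, HT-1080 cells depleted of IDH1 are exposed for 48 h at 37 °C to compound titrations. Toxicity is scored from CellTiter-Glo luminescence, with DMSO as full viability and medium alone as none.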
KB-3-1 cytotox – kills parental KB-3-1 adenocarcinoma cells. KB-3-1 viability, CellTiter-Glo ATP luminescence, 72 h. Potency, µM (highest dose often 46.1 µM), usual class: cytotoxic. 400,000 compounds, 1.4% hits. AID 1347075; note: % is set by controls: 0 for no effect and ±100 for the full control effect; nearly all actives have a fitted effect of over 60% in size
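KB-3-1 parental drug-naive adenocarcinoma cells in DMEM/10% FBS, incubated 72 h at 37 C with pin-transferred compounds across a concentration series. Viability by CellTiter-Glo luminescence; concentration-response curves fitted after normalization.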
* hit, by the source's call; i = inactive; ? = inconclusive; nt = no result given; [ ] = remark or other dose. Most compounds without a hit are left out; they make up all but 7.9% or so of the library. Calls come from the whole dose curve; as a rule, active = well fitted curve in the direction sought with a large enough effect; inconclusive = small, poorly fitted or top-dose-only effect, or another doubt; inactive = no such curve, though single readings can be large; an effect the other way counts as inactive or inconclusive. Potency is the fitted concentration of half-maximal effect.

SMILES | HT1080NT lethal | SW480 rerep | MCF10A rereplic | KB-V1 cytotox | HT1080 IDH1KD tx | KB-3-1 cytotox
COc1ccc(CN(C(=O)Cc2coc3ccc(C)cc23)C2CCS(=O)(=O)C2)cc1 (configuration not stated) | nt | nt | nt | ? | nt | i
CCCc1cc(C(=O)Cc2ccc(C(=O)OCC)o2)c(O)cc1O | -15% | 5% | ? | i | -27% | i
CCOC(=O)Cn1c(COc2ccccc2OC)[n+](C)c2ccccc21 | -6% | ? | 0% | i | 11% | i
O=C(NCCc1ccc(Cl)cc1)c1nnc(Cc2ccc(F)cc2)o1 | nt | nt | nt | i | nt | i
COc1ccc(S(=O)(=O)Cc2ccc(C(=O)N3CCN(c4cccc(C)c4C)CC3)o2)cc1 | -23% | 21µM* | ? | ? | ? | ?
CCCCN(CCCC)c1nc2ccccc2nc1NS(=O)(=O)c1ccc(NC(C)=O)cc1 | -6% | 21µM* | 12µM* | i | -6% | i
COc1ccccc1N1CCN(S(=O)(=O)c2ccc(-c3cnc(C4CC4)o3)cc2)CC1 | 0% | -10% | ? | ? | -10% | ?
O=C1NC[C@@H](CCCCN2C[C@H](Cc3ccccc3)N(Cc3ccccc3)C(=O)C2=O)N(Cc2ccccc2)C1=O | 0% | nt | nt | i | 9% | i
CCn1ncc(Br)c1C(=O)Nc1ccc(F)cc1F | 7% | 21µM* | 16µM* | ? | 1% | i
Cc1ccc(-c2cc(NC=O)c3ncc(-c4cccc(C(=O)N(C)C)c4)n3c2)cc1 | ? | nt | nt | i | ? | ?
C=CCn1c(=O)c(C(=O)NCc2ccccc2Cl)c(O)c2ccccc21 | 4% | -50% | 23µM* | i | 5% | ?
CN1CCN(CC(=O)Nc2c(C(=O)c3ccccc3)oc3ccccc23)CC1 | 23µM* | ? | 30% | i | 21µM* | i
CN(C)c1ccc(C(C(=O)NC2CCCCC2)N(Cc2ccco2)C(=O)c2snc(C(N)=O)c2N)cc1 (configuration not stated) | 8% | 11% | 9% | 21µM* | 0% | ?
COCCNC(=O)C1(C)CCCN(C(=O)c2ccccc2F)C1 (configuration not stated) | ? | nt | nt | i | 16% | i
O=C1NC[C@H](c2ccccc2)OC(=O)[C@@H](Cc2ccc(F)cc2)CC/C=C/C[C@@H]1CC(=O)N(CCO)Cc1ccccc1 | -25% | -2% | ? | i | nt | ?
Cc1ccccc1Cn1c(=N)n(CC(=O)c2ccc([N+](=O)[O-])cc2)c2ccccc21 | -28% | 1% | ? | 18µM* | -19% | ?
CCCCCCn1c(SCC#N)nc2ccccc2c1=O | nt | nt | nt | i | nt | i
COc1ccc(-c2nc(C#N)c(N3CCc4ccccc4C3)o2)cc1OC | ? | 7% | ? | 2.1µM* | -10% | i
CCc1ccccc1N(C)S(=O)(=O)c1ccc(-c2cc(C)no2)s1 | 12% | 17% | 2.3µM* | ? | ? | ?
COc1ccccc1[C@@H]1C(c2cccc(Cl)c2)=NN(c2ccccc2)[C@H]1C(=O)N1CCOC1=O | 6% | 2.6µM* | ? | i | 8% | ?
COc1ccc(C(=O)c2cn(Cc3ccc(F)cc3)c3ccc(C)cc3c2=O)cc1 | nt | nt | nt | i | nt | i
Cc1nc(N2CCN(C)CC2)c2c(C)c(C(=O)Nc3ccc(C)c(F)c3)sc2n1 | -5%[9.24 µM] | ? | ? | i | 14µM* | i
CC(=O)c1cc(-c2ccccc2)n(CC(=O)Nc2cccc(C)c2C)c1C | -1% | -1% | -3% | i | 1% | i
Cc1[nH]n(-c2ccccc2)c(=O)c1/C=N/O | ? | ? | ? | i | ? | i
CCCCN(C)C(=O)c1ccc(Nc2nc(C(N)Cc3ccccc3)cs2)nc1 (configuration not stated) | 23µM* | nt | nt | i | -27% | i
SMILES | HT1080NT lethal | SW480 rerep | MCF10A rereplic | KB-V1 cytotox | HT1080 IDH1KD tx | KB-3-1 cytotox
O=c1[nH]c(=O)c2cc([N+](=O)[O-])cc([N+](=O)[O-])c2[nH]1 | 1% | ? | -17% | i | -11% | i
C=C1C(=O)[C@@]23[C@H](O)C[C@@H]4C(C)(C)CC[C@H](O)[C@@]4(C)[C@@H]2CC[C@@H]1[C@H]3O | 15µM* | ? | 0.52µM* | i | 13µM* | i
CCCC(=O)N(C1CC(C)C(C#N)(C#N)C1(C#N)C#N)N(C)C (configuration not stated) | ? | 4.6µM* | 2.9µM* | i | ? | i
CCC(C(=O)NC1CCCCC1)n1nc(C)c2sc3ccccc3c2c1=O (configuration not stated) | nt | nt | nt | i | nt | i
COc1ccc(-c2sc3ccc(OC)cc3c2C#CCCO)cc1 | -18% | 6% | ? | i | -29% | i
Cc1ccc(OCCn2c(Br)nc3c2c(=O)n(C)c(=O)n3C)cc1 | 0% | -5% | -4% | ? | 0% | 21µM*
COc1cc2ccc(C(C)=NOC(C)=O)cc2cc1OC | 7% | nt | nt | 2.1µM* | 3% | 5.2µM*
COc1cccc(C(=O)Nc2nc(-c3ccc(S(=O)(=O)N4CCOCC4)cc3)cs2)c1 | -14% | 5% | 13% | i | -12% | i
CCOC(=O)Cn1c(=O)n(CC2CCCO2)c2nc(-c3cccc(C)c3)nc(C(N)=O)c21 (configuration not stated) | nt | nt | nt | ? | nt | i
CCCCN1CC(N2CCCCC2)CS1(=O)=O (configuration not stated) | 3% | nt | nt | i | 4% | i
CC(=O)c1ccc(Nc2ccc3cc(S(=O)(=O)N4CCCC4)ccc3n2)cc1 | nt | nt | nt | i | nt | i
CCOc1ccccc1NC(=O)CSc1ncc2c(n1)-c1ccccc1N(CC)S2(=O)=O | nt | nt | nt | i | nt | i
CC(C)SC1=NC(C)(C)C=C(/C=C/c2c(Cl)cccc2Cl)N1 | ? | ? | 18µM* | i | 21µM* | 15µM*
Nc1[nH]nc2nc3ccccc3cc12 | -25% | -1% | 1% | ? | -9% | ?
CCCCn1c(SCC(=O)Nc2nnc(C(C)C)s2)nc2c1c(=O)n(C)c(=O)n2C | 9% | -8% | ? | 2.3µM* | 9% | ?
COc1ccc(NC(=O)C(NC(=O)Cc2cccs2)c2ccccc2)cc1 (configuration not stated) | -1% | -1% | 14% | 12µM* | -11% | i
C(=Nc1cnc2ccccc2c1)c1cccnc1 | nt | nt | nt | i | nt | i
CN(C)CCCNC(=O)C[C@H]1C[C@H](C(=O)N2CCCCC2)[C@@]2(CCc3ccccc3)c3[nH]c4cc(-c5ccco5)ccc4c3CCN2C1=O | 26µM* | 6% | ? | ? | ? | ?
O=C(CCl)N1CCCC1c1ccc2c(c1)OCCO2 (configuration not stated) | 23µM* | ? | 19% | ? | 18µM* | ?
